# How the values were obtained:
# [1] = target: Sphingosine kinase 1 (Homo sapiens) (UniProt Q9NYA1); conditions: at 1 µM;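 further: mean SPHK1 inhibition value reported from the GSK PKIS kinase panel screen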
# [2] = target: T1, Sphingosine kinase 2 (Homo sapiens) (UniProt Q9NRA0); conditions: at 0.1 µM
# T1 sequence (whole entry): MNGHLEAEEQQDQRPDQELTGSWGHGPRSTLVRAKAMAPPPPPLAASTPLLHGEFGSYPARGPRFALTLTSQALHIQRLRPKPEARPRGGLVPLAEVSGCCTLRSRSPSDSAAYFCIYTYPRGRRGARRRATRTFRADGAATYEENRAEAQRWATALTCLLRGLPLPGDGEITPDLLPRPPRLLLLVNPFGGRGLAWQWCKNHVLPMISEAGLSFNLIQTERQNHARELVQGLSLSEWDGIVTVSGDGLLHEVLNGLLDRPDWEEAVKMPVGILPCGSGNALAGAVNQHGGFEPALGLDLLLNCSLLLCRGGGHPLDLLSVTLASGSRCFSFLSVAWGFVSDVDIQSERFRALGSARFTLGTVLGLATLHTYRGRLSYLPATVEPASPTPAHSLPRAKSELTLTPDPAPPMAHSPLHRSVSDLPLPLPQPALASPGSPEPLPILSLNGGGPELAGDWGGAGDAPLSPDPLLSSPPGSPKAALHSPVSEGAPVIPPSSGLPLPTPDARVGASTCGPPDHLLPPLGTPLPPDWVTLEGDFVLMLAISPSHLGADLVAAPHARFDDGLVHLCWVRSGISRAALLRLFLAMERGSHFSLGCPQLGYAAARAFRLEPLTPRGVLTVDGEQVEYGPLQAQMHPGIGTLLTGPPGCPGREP
# [3] = target: T1, Sphingosine kinase 2 (Homo sapiens); conditions: at 1 µM
# [4] = target: Casein kinase II subunit alpha (Homo sapiens) (UniProt P68400); conditions: at 0.1 µM
# Casein kinase II subunit alpha (Homo sapiens), sequence (P68400 whole entry, looked up): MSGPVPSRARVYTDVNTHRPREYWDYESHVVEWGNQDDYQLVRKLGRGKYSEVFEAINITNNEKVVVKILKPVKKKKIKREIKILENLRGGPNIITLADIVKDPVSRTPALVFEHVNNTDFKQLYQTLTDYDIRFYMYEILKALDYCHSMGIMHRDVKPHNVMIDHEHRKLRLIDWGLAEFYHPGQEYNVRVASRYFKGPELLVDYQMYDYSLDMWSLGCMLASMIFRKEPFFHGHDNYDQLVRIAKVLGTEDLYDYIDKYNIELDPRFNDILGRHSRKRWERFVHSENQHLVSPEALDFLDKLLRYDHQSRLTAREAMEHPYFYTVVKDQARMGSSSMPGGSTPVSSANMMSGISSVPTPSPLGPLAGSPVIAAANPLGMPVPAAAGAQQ
# [5] = target: Casein kinase II subunit alpha (Homo sapiens) (UniProt P68400); conditions: at 1 µM
# [6] = target: T2, Inhibitor of nuclear factor kappa-B kinase subunit alpha (Homo sapiens) (UniProt O15111); conditions: at 0.1 µM
# T2 sequence (whole entry): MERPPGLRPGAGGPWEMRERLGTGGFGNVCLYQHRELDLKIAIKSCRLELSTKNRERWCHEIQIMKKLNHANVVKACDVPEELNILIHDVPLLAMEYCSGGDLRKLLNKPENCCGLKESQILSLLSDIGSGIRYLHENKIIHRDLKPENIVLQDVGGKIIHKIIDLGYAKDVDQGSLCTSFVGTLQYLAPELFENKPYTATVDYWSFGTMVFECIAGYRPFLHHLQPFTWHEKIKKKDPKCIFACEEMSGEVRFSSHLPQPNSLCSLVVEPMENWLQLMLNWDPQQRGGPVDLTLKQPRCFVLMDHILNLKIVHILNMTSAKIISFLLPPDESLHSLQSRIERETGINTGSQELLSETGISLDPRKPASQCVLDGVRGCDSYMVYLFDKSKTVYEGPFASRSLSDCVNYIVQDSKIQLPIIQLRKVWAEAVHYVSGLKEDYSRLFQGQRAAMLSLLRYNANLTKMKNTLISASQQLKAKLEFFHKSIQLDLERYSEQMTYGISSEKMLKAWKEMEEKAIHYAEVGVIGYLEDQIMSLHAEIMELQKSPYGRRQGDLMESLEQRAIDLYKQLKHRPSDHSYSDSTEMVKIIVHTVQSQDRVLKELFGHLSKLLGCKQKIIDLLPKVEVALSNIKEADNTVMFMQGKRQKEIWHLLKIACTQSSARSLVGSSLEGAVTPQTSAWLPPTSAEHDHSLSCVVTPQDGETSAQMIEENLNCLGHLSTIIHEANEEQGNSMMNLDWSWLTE
# [7] = target: T2, Inhibitor of nuclear factor kappa-B kinase subunit alpha (Homo sapiens); conditions: at 1 µM
# [8] = target: T3, Inhibitor of nuclear factor kappa-B kinase subunit beta (Homo sapiens) (UniProt O14920); conditions: at 0.1 µM
# T3 sequence (whole entry): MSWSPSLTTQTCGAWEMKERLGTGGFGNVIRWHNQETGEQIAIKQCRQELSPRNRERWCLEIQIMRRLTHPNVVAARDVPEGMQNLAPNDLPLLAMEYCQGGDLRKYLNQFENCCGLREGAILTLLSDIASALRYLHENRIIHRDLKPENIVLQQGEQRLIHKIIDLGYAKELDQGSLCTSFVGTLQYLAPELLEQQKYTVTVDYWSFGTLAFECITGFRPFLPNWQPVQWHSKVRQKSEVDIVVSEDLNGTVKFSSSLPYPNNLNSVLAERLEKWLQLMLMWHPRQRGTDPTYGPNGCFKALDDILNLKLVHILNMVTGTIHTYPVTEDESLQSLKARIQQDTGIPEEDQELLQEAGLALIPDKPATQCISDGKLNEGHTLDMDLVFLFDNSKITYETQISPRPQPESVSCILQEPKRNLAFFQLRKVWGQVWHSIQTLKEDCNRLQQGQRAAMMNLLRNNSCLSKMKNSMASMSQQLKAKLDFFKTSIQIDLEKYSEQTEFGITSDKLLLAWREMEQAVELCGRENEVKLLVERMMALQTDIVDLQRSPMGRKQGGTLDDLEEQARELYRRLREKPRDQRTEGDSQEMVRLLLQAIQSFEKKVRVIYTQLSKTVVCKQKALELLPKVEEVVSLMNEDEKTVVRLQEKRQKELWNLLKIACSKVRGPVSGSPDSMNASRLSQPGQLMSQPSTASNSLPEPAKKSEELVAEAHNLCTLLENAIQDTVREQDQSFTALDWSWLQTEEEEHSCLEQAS
# [9] = target: T3, Inhibitor of nuclear factor kappa-B kinase subunit beta (Homo sapiens); conditions: at 1 µM
# [10] = target: T4, Inhibitor of nuclear factor kappa-B kinase subunit epsilon (Homo sapiens) (UniProt Q14164); conditions: at 0.1 µM
# T4 sequence (whole entry): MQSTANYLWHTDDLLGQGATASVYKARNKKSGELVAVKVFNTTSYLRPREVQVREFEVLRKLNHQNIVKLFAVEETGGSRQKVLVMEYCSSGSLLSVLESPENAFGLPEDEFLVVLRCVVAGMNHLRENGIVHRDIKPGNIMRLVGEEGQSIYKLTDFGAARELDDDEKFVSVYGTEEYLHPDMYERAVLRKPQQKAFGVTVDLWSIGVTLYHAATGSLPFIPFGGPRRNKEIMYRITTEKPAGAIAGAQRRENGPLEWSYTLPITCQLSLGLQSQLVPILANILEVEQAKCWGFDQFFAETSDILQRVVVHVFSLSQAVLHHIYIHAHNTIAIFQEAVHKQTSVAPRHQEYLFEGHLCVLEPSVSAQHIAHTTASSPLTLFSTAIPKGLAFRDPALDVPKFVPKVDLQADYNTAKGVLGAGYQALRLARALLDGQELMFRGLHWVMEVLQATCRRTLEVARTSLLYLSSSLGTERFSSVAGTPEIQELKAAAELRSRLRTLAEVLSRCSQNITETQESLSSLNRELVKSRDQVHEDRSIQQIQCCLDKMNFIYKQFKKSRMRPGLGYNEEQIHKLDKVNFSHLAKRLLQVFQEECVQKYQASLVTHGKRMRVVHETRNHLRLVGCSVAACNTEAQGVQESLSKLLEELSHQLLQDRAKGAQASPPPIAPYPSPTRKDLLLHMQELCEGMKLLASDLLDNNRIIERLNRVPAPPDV
# [11] = target: T4, Inhibitor of nuclear factor kappa-B kinase subunit epsilon (Homo sapiens); conditions: at 1 µM
# [12] = target: T5, Serine/threonine-protein kinase Nek1 (Homo sapiens) (UniProt Q96PY6); conditions: at 0.1 µM
# T5 sequence (whole entry): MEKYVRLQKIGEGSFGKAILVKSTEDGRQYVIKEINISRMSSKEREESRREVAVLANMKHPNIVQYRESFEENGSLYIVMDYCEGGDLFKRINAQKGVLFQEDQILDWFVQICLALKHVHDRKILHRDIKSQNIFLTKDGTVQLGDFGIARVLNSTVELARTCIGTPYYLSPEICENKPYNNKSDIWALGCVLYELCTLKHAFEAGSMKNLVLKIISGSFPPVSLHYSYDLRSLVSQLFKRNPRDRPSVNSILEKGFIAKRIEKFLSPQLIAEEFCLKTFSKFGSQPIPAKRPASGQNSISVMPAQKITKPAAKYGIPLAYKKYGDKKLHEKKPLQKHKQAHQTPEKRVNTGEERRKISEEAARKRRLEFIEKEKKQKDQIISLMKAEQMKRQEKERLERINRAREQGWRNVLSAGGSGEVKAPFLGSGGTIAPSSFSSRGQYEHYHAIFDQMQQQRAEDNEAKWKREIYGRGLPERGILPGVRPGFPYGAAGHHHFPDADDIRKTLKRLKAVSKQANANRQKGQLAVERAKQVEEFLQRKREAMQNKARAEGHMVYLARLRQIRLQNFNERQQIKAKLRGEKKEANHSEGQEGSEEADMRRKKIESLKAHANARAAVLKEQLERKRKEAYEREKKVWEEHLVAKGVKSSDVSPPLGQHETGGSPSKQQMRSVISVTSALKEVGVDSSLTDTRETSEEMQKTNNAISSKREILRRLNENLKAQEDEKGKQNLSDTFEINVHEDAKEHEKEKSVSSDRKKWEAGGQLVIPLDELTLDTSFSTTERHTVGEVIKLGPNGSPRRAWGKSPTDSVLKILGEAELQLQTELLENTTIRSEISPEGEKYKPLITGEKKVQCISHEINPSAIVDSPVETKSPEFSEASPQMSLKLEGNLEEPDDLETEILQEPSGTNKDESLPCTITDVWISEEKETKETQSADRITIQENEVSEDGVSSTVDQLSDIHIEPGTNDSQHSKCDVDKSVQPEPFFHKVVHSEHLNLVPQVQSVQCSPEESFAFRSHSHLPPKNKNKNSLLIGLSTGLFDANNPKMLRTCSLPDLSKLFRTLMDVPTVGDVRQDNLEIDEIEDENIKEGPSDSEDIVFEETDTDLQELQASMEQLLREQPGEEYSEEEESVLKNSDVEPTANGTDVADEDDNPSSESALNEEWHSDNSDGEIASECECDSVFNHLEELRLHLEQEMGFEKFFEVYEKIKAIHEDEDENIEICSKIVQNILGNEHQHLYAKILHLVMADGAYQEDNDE
# [13] = target: T5, Serine/threonine-protein kinase Nek1 (Homo sapiens); conditions: at 1 µM
# [14] = target: T6, Serine/threonine-protein kinase Nek2 (Homo sapiens) (UniProt P51955); conditions: at 0.1 µM
# T6 sequence (whole entry): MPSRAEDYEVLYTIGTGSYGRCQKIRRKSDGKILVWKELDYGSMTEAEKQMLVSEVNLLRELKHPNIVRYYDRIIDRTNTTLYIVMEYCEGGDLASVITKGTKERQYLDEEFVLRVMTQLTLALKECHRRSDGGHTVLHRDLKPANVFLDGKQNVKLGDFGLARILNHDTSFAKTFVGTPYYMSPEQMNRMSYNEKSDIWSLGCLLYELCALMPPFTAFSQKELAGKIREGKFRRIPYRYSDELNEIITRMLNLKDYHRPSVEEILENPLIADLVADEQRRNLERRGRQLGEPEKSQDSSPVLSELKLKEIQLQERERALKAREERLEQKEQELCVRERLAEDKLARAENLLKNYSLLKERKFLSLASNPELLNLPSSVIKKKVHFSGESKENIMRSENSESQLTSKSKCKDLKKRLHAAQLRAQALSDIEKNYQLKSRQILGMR
# [15] = target: T6, Serine/threonine-protein kinase Nek2 (Homo sapiens); conditions: at 1 µM
# [16] = target: Serine/threonine-protein kinase Nek6 (Homo sapiens) (UniProt Q9HC98); conditions: at 0.1 µM
# Serine/threonine-protein kinase Nek6 (Homo sapiens), sequence (Q9HC98 whole entry): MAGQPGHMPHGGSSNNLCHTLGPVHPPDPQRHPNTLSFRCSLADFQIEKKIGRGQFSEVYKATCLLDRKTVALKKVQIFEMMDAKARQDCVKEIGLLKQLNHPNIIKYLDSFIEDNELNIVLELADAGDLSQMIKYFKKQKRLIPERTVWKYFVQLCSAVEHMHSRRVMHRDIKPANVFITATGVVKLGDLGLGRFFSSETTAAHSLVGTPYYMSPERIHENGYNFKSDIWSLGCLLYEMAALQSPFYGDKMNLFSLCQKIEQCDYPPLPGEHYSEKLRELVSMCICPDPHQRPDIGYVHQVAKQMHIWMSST
# [17] = target: Serine/threonine-protein kinase Nek6 (Homo sapiens) (UniProt Q9HC98); conditions: at 1 µM
# [18] = target: Serine/threonine-protein kinase Nek7 (Homo sapiens) (UniProt Q8TDX7); conditions: at 0.1 µM
# Serine/threonine-protein kinase Nek7 (Homo sapiens), sequence (Q8TDX7 whole entry, looked up): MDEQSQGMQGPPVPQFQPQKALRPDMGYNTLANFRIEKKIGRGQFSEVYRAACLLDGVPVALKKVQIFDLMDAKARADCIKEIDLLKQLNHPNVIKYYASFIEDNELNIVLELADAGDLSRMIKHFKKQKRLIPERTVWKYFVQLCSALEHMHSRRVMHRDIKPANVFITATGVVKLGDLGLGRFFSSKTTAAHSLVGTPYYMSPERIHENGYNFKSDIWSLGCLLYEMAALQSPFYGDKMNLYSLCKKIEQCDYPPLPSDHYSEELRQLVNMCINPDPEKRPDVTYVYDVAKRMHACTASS
# [19] = target: Serine/threonine-protein kinase Nek7 (Homo sapiens) (UniProt Q8TDX7); conditions: at 1 µM
# [20] = target: T7, Serine/threonine-protein kinase Nek9 (Homo sapiens) (UniProt Q8TD19); conditions: at 0.1 µM;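 further: reported value is the mean percent inhibition of NEK9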
# T7 sequence (whole entry): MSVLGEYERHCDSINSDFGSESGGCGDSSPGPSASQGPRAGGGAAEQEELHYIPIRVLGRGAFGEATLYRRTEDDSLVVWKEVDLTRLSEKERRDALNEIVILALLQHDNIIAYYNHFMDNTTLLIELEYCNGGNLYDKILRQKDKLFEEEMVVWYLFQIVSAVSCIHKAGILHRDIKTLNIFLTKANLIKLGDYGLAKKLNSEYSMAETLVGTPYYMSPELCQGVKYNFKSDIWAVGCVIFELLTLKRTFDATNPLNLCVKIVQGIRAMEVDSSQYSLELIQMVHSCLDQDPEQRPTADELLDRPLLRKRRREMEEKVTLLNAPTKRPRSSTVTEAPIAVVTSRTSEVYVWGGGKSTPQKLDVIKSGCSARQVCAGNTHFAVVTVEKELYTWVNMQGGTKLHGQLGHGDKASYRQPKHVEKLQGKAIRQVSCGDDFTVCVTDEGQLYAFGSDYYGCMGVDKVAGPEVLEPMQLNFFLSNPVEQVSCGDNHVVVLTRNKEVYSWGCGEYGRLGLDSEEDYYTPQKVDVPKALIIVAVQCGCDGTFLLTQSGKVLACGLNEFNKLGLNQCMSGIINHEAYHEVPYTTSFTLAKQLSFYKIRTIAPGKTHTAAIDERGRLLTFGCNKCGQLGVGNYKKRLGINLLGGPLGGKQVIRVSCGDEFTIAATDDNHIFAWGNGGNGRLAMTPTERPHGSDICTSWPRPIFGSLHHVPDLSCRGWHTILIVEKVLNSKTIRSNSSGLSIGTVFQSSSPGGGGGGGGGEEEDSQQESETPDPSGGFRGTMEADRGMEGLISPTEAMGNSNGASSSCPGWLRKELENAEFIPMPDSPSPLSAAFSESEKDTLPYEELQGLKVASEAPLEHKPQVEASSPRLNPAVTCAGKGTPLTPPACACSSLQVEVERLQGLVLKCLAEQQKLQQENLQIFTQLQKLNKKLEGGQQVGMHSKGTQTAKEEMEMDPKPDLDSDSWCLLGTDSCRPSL
# Sphingosine kinase 1 (Homo sapiens), sequence (Q9NYA1 whole entry): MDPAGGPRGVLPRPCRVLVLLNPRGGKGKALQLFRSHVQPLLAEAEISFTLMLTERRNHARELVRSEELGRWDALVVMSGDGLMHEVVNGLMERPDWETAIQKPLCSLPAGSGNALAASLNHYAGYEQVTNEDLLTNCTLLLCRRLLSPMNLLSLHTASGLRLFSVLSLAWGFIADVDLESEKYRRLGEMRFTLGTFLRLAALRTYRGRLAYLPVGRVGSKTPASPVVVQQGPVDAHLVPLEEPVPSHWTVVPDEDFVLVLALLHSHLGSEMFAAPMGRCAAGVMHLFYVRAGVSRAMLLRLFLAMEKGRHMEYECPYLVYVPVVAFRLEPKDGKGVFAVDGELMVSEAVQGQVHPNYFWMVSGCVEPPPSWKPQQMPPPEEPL
Compound,inhibition [1] [%],inhibition [2] [%],inhibition [3] [%],inhibition [4] [%],inhibition [5] [%],inhibition [6] [%],inhibition [7] [%],inhibition [8] [%],inhibition [9] [%],inhibition [10] [%],inhibition [11] [%],inhibition [12] [%],inhibition [13] [%],inhibition [14] [%],inhibition [15] [%],inhibition [16] [%],inhibition [17] [%],inhibition [18] [%],inhibition [19] [%],inhibition [20] [%]
NS(=O)(=O)c1ccc(Nc2cc(-c3cccc(O)c3)n[nH]2)cc1,-2.64,0.05,-0.8,2.68,3.26,2.32,2.31,4.33,5.24,6.1,6.34,3.72,3.43,6.7,7.9,1.66,-3.5,6.05,4.88,4.44
CN(C)C(=O)O[C@H]1CN[C@H](C#Cc2cc3ncnc(Nc4ccc(OCc5cccc(F)c5)c(Cl)c4)c3s2)C1,-2.15,-0.26,0.69,0.63,0.63,1.66,2.62,3.17,-7.42,1.55,4.15,1.2,3.73,4.44,5.04,1.81,-0.96,3.6,2.54,7.4

# Source: ChEMBL document CHEMBL1961873, “Compounds: GSK PKIS; Assays: Nanosyn kinase panel” (2012)
